Test results: publication PMC7862700, “An all-to-all approach to the identification of sequence-specific readers for epigenetic DNA modifications on cytosine”

Assays:
Test in all cases: DAPPL (digital affinity profiling via proximity ligation, sequencing); 10 mM Tris-HCl pH 7.5, 50 mM NaCl, 1 mM DTT, 4% glycerol, room temperature, 30 min; GST-TFs on glutathione beads, 16-mer random dsDNA library, 0.1% formaldehyde crosslink after washing; high values mean tight binding
Details in all cases: protein: recombinant; tags: N-terminal GST; dsDNA, one strand shown
[1] = target: T1, FLI1 (Homo sapiens, UniProt Q01543 1-452)
T1 sequence: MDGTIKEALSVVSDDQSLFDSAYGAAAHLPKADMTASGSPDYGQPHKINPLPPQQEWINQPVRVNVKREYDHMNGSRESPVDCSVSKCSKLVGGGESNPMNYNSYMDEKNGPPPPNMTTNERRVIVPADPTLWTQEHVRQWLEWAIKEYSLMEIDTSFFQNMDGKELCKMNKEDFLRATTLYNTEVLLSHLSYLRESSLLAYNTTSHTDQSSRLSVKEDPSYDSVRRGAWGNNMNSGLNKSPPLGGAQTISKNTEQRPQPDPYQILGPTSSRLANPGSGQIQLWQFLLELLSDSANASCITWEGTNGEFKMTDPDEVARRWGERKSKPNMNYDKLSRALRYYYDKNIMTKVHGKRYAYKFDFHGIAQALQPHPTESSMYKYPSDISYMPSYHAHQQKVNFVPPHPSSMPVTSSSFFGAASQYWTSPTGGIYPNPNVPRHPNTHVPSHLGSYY
In short: (§1)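 A tag-only sample was pooled with DNA-barcoded human transcription factors that had been expressed in yeast as GST fusions and captured on glutathione beads. The pools were incubated for 30 min at room temperature with 200 nmole of a random double-stranded 16-mer DNA library in Tris/NaCl/DTT/glycerol buffer, then washed, crosslinked with 0.1% formaldehyde, proximity-ligated (BsaI/T4 ligase, 1 h, 37 °C), PCR-amplified and sequenced on an Illumina NextSeq500. Binding signal is each hexamer's read frequency for a factor divided by its frequency for the tag-only sample.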

[2] = target: T2, ELK1 (Homo sapiens, UniProt P19419 1-428)
T2 sequence: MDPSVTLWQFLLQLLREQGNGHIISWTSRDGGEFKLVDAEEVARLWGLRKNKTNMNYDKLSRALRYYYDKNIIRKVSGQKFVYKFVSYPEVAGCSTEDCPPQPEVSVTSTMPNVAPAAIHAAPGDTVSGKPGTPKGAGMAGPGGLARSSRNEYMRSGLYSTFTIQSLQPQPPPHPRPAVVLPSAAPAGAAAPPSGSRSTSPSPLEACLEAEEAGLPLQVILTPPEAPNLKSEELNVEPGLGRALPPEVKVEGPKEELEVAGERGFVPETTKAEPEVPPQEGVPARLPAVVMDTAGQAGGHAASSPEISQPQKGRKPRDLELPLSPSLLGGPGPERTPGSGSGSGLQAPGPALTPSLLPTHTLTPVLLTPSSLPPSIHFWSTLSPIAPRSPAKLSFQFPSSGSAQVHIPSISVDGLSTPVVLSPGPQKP
In short: as §1

[3] = target: T3, GABPA (Homo sapiens, UniProt Q06546 1-454)
T3 sequence: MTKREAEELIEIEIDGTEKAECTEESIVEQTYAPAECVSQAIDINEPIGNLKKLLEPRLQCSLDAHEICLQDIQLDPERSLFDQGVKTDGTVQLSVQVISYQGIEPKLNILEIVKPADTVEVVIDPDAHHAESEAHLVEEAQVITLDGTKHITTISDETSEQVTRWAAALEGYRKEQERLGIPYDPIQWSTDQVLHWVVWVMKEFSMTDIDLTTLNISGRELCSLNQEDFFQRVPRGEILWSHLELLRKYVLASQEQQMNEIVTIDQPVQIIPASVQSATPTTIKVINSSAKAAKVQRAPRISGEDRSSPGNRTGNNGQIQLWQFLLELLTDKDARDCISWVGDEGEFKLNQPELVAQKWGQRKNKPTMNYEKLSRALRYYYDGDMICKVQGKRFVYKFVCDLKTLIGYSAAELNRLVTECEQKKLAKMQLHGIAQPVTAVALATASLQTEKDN
In short: as §1

[4] = target: T4, ERG (Homo sapiens, UniProt P11308 1-479)
T4 sequence: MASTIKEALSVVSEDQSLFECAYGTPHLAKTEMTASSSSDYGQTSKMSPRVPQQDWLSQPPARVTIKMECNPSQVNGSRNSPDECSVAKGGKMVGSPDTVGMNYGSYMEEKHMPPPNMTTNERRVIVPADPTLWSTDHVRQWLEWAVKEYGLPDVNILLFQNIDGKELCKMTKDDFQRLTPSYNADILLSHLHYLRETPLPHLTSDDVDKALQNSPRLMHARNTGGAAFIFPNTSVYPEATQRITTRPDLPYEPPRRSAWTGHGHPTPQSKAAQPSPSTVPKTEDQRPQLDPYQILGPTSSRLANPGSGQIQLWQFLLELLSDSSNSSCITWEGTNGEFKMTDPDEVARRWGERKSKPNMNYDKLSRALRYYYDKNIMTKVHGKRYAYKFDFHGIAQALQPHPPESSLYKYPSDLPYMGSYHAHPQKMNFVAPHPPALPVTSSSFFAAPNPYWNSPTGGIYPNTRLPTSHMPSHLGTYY
In short: as §1

[5] = target: ELF1 (Homo sapiens, UniProt P32519 1-619)
In short: as §1

[6] = target: T5, EHF (Homo sapiens, UniProt Q9NZC4 1-300)
T5 sequence: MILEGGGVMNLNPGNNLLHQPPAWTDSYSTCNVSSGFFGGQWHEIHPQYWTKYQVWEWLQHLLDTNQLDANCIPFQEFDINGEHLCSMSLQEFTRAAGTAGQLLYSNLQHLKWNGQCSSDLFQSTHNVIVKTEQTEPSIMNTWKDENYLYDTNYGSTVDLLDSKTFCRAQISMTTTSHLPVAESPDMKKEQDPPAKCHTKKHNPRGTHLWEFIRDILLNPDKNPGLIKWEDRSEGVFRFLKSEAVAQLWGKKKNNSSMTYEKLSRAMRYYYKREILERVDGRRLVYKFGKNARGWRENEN
In short: as §1

[7] = target: SPI1 (Homo sapiens, UniProt P17947 1-270)
In short: as §1

[8] = target: SPIB (Homo sapiens, UniProt Q01892 1-262)
In short: as §1

[9] = target: T6, ELK3 (Homo sapiens, UniProt P41970 1-407)
T6 sequence: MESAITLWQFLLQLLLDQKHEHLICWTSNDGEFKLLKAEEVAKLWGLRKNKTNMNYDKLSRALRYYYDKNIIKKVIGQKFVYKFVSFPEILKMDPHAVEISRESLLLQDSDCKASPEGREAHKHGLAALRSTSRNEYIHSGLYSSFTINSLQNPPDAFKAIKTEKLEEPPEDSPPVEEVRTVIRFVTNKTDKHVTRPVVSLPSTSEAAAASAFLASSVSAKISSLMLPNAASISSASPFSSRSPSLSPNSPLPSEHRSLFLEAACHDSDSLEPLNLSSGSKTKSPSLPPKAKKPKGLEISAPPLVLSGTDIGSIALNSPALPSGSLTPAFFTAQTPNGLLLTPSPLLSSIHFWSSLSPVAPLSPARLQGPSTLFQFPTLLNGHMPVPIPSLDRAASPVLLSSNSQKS
In short: as §1

ELF1, sequence (P32519 whole entry): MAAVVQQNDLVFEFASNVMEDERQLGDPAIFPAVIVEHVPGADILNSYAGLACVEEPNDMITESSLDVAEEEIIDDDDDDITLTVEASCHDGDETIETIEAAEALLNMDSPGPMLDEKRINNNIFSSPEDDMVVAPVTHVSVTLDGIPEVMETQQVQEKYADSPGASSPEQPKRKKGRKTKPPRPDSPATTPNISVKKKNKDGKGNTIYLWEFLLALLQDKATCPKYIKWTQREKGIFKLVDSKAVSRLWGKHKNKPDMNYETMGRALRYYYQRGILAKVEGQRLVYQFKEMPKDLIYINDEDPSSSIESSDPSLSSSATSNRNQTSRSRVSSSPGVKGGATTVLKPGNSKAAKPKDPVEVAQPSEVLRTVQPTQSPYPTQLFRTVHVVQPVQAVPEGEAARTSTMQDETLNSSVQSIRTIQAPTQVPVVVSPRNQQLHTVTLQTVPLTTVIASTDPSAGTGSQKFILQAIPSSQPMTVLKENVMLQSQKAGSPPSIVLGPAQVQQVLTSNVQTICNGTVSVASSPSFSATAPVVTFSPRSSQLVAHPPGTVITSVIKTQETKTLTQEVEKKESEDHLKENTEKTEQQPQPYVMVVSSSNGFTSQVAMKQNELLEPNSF
SPIB, sequence (Q01892 whole entry): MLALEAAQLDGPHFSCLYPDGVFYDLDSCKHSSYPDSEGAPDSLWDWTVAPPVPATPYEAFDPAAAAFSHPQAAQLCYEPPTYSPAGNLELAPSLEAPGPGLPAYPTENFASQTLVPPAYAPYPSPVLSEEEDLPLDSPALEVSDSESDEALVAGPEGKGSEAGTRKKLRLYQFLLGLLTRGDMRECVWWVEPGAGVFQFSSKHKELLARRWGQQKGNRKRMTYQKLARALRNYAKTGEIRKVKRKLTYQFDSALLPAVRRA

## CACGAT
[1]
  binding signal: 1.4 fold enrichment (6-mer frequency, TF over GST control)
[2]
  binding signal: 1.26 fold enrichment (6-mer frequency, TF over GST control)
[3]
  binding signal: 1.33 fold enrichment (6-mer frequency, TF over GST control)
[4]
  binding signal: 1.24 fold enrichment (6-mer frequency, TF over GST control)
[5]
  binding signal: 1.27 fold enrichment (6-mer frequency, TF over GST control)
[6]
  binding signal: 1.32 fold enrichment (6-mer frequency, TF over GST control)
[7]
  binding signal: 1.27 fold enrichment (6-mer frequency, TF over GST control)
[8]
  binding signal: 1.32 fold enrichment (6-mer frequency, TF over GST control)
[9]
  binding signal: 1.25 fold enrichment (6-mer frequency, TF over GST control)
